Compounds with a hit are over-represented: about 3.4% of the library has one in this group of screens.
GAA850 FXN act: FXN promoter activators, primary screen, cell-based, luciferase luminescence, HEK293 lucGAA850. HEK293 lucGAA850 FXN promoter luciferase reporter, 24 h; percent of 10 µM SAHA response. activation, % at 6 µM. actives 0.56% (n = 360,000). AID 540364, 2011;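 active = activation above the average of all compounds screened plus 3 SD, cutoff fixed separately per campaign, cut at about 7.5% in these data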
GalR3 antagonist: GalR3 antagonists in HEK293 cells, primary screen, cell-based, fluorescence readout; Galanin receptor type 3 (Homo sapiens), O60755; HEK293 GalR3-CNG cAMP membrane potential fluorescence; galR3 body fused to GalR1 C-terminus; inhibition, % at 3 µM; actives 0.44% (n = 360,000); AID 651719, 2012;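 active = inhibition above the screen-wide average plus 3 SD, cut at about 13% in these data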;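 also: forskolin and galanin both at EC90 stimulate the cells; cAMP rise reported by CNG channel membrane potential dye signal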
Target sequence (O60755 1-299 limits assumed): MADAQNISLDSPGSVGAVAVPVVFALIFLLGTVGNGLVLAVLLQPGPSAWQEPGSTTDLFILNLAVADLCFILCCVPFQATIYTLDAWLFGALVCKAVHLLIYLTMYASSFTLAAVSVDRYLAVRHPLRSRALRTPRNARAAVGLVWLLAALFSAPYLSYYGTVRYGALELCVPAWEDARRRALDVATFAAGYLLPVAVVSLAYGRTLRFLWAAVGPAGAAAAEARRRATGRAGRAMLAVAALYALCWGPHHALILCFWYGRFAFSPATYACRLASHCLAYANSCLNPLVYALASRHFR
COUP-TFII inh: NR2F2 transcriptional activity inhibitors, primary screen, cell-based, luciferase reporter, HEK293T, luminescence | COUP transcription factor 2 (Homo sapiens), P24468 | HEK293T NGFI-A luciferase reporter | inhibition, % at 8.6 µM | actives 0.7% (n = 370,000) | AID 686940, 2013;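 active = inhibition above a per-plate cutoff, mean inhibition of test wells between control levels plus 3 SD, cut at about 38% in these data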;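 also: cells cotransfected with COUP-TFII expression vector driving the NGFI-A reporter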
Target sequence (P24468 whole entry, looked up): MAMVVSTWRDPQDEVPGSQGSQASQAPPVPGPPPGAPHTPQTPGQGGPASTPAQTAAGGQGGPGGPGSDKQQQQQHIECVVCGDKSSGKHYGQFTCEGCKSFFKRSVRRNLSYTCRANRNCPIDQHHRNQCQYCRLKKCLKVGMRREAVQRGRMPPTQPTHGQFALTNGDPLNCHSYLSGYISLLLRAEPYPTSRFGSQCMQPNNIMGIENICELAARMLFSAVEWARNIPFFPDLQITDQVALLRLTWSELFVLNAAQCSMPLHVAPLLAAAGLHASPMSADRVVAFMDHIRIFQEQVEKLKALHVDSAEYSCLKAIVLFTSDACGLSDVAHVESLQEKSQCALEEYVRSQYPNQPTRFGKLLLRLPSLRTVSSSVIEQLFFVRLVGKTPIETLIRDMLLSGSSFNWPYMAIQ
Gli-Sufu antag: Gli-Sufu pathway antagonists, primary screen, luciferase luminescence, Sufu-KO-LIGHT cells, uHTS; Sufu-KO-LIGHT fibroblasts, Gli luciferase reporter luminescence; inhibition, % at 5 µM; actives 0.74% (n = 340,000); AID 588413, 2011;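 active = inhibition above about 55%, limit read from the data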
SMARCA2 act: SMARCA2 (BRM) function activators, primary screen, cell-based, luminescence, high throughput; activation, % at 9.1 µM; MG213 cells, MMTV-luciferase reporter, dexamethasone, overnight; actives 1% (n = 370,000); in the data active = activation above about 7.8%
H9c2 protect: cardioprotection against H2O2-induced cell death, primary screen, uHTS, H9c2 cells, ATPLite luminescence; H9c2 cardiomyocytes, H2O2 injury protection, 2 h; protection from H2O2 cell death, % at 20 µM; actives 0.63% (n = 360,000); AID 588492, 2011;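 active = compounds giving at least 50% protection of heart cells from peroxide-induced death in the single-dose screen, raw or plate-pattern-corrected value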
GAA30 counter: GAA30 FXN promoter activators, confirmation, counter-screen for GAA850 frataxin promoter activator project, cell-based, luminescence, HEK293, lucGAA30, triplicate | shares compounds with GAA850 FXN act | HEK293 lucGAA30 FXN promoter luciferase, 24 h; DMSO = 0%, 5 µM ipriflavone = 100% | activation, % at 6 µM | actives 66% (n = 1,900) | AID 588350, 2011;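 active = mean activation above the mean of solvent-only control wells plus 3 SD, cut at about 22% in these data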;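 also: counterscreen of GAA850 promoter hits where activity marks nonselective or luminescence artifacts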
FXN GAA850 conf: FXN GAA850 promoter activators in reporter cells, confirmation, cell-based, luminescence, HEK293 lucGAA850, triplicate; shares compounds with GAA850 FXN act; HEK293 lucGAA850 FXN promoter luciferase reporter, 24 h; 100% = activation by SAHA; activation, % at 6 µM; actives 86% (n = 1,900);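 active = mean activation above a set limit taken from the primary screen, cut at about 8% in these data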
Gli antag conf: Gli-SUFU pathway antagonists, confirmation, single concentration, luciferase luminescence, Sufu-KO-LIGHT cells. shares compounds with Gli-Sufu antag. Gli luciferase reporter. inhibition, % at 5 µM. actives 40% (n = 2,500);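 active = mean inhibition at 5 µM reaching about 45%, limit read from the data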
SufuKO cytotox: cytotoxicity in Sufu-KO-LIGHT cells, confirmation, cytotoxicity control for Gli-SUFU antagonist project, cell-based, ATP luminescence, single concentration; shares compounds with Gli-Sufu antag; actives 32% (n = 2,500); cytotoxicity, % at 5 µM;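 active = mean cytotoxicity at 5 µM above about 25%, limit read from the data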;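 also: cells exposed to compound overnight for roughly 16 to 18 hours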
Wnt3a cs: Wnt3a reporter signal inhibition, confirmation, counter-screen for Gli-SUFU antagonist project, Wnt-LIGHT cells, luminescence, single concentration; actives 20% (n = 2,500); AID 651995, 2013; inhibition, % at 6.25 µM; Wnt3a-driven luciferase reporter; shares compounds with Gli-Sufu antag;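 active = mean inhibition above about 25%, limit read from the data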
GalR3 antag conf: GalR3 antagonist hit confirmation, cell-based, fluorescence, triplicate; shares compounds with GalR3 antagonist; inhibition, % at 3 µM; AID 652245, 2013; HEK293 GalR3 CNG cAMP biosensor, membrane potential fluorescence; galR3 fused to GalR1 carboxy tail; challenged with forskolin and galanin at EC90; actives 59% (n = 1,600);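 active = inhibition above the primary screen's cutoff, the mean inhibition of all screened compounds plus 3 SD, cut at about 13% in these data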
CNG parental: nonspecific cAMP agonists in parental HEK-CNG cells, counter-screen for GalR3 antagonist project, cell-based, fluorescence, high throughput. shares compounds with GalR3 antagonist. HEK293-CNG parental cells, cAMP membrane potential fluorescence; normalised: DMSO wells 0%, forskolin wells 100%. activation, % at 3 µM. actives 10% (n = 1,600); in the data active = activation above about 1.3%
Of the large screens only hits and unclear results are named; the others gave an inactive call (follow-up assays come after a bar, where shown).

N#Cc1c(N)nc(SCc2ccccn2)c(C#N)c1-c1cccs1	GAA850 FXN act 20, GalR3 antagonist 75 | GAA30 counter 26 | FXN GAA850 conf 19 | GalR3 antag conf 49 | CNG parental 2.5
CC(=O)c1c(N2CCCCC2)nc(=S)n(-c2ccccc2)c1C	none (no result: GalR3 antagonist) | GalR3 antag conf inactive | CNG parental inactive
COc1ccc(C2=NN(C(=O)CN3CCCCC3)C(c3ccc(C)cc3)C2)cc1 (centres undefined)	none
O=C(N/N=C/c1ccc(O)cc1O)c1ccncc1	none
CCCn1c(=O)c2c(nc3n2CCCN3CCc2ccccc2)n(C)c1=O	none
COc1ccccc1C(=O)NCCC(=O)NCCC12CC3CC(CC(C3)C1)C2	GAA850 FXN act 8.1 | GAA30 counter inactive | FXN GAA850 conf 14
CC1CCCc2sc3nc(N4CCN(CCO)CC4)n4ncnc4c3c21 (centres undefined)	GAA850 FXN act 8.1, GalR3 antagonist 22.4 | GAA30 counter 32.5 | FXN GAA850 conf 21.5 | GalR3 antag conf 42.6 | CNG parental 1.9
COc1ccc(C[C@H]2CN3C(=NC[C@@H]3C)N2CCNC(=O)CCC2CCCCC2)cc1	none
C=CCN1C(=O)[C@@H](CC(=O)NCCCN2CCCC2=O)[C@]2(C(=O)OCC)CCCCC/C=C/12	none (no result: GAA850 FXN act, GalR3 antagonist, Gli-Sufu antag, H9c2 protect)
Cc1ccc2nc3c(cc(S(=O)(=O)c4ccccc4)c(=N)n3Cc3ccco3)c(=O)n2c1	GAA850 FXN act 9.3 | GAA30 counter 22 | FXN GAA850 conf inactive | Gli antag conf inactive | SufuKO cytotox inactive | Wnt3a cs inactive
Cc1nc(N2N=C(c3ccc(Cl)cc3)CC2c2ccco2)sc1C(=O)N(C)C (centres undefined)	GAA850 FXN act 10.7, GalR3 antagonist 20.9 | GAA30 counter 26.5 | FXN GAA850 conf 21.9 | GalR3 antag conf inactive | CNG parental inactive
CCN(CC)S(=O)(=O)c1ccc(N2CCCC2)c(NC(=O)Cc2cc(OC)c(OC)c(OC)c2)c1	GAA850 FXN act 8.4, GalR3 antagonist 19 | GAA30 counter 32 | FXN GAA850 conf 8.4 | GalR3 antag conf inactive | CNG parental inactive
CCCCOC(=O)/C=C/c1ccc(OC(=O)OC)c(OC(=O)OC)c1	GAA850 FXN act 10, Gli-Sufu antag 62 | GAA30 counter 63 | FXN GAA850 conf 32 | Gli antag conf 46 | SufuKO cytotox inactive | Wnt3a cs 37
CC(C)(C)N1C(=O)[C@H]2[C@@H](c3ccc(Br)cc3)N3C(=O)N(c4ccccc4)C(=O)[C@@]3(Cc3ccccc3)[C@H]2C1=O	GAA850 FXN act 9.9 (no result: GalR3 antagonist) | GAA30 counter inactive | FXN GAA850 conf 13.6 | GalR3 antag conf inactive | CNG parental inactive
CCc1nc2sc(C#N)c(N)c2c2c1CCCC2	GAA850 FXN act 10, GalR3 antagonist 42 | GAA30 counter inactive | FXN GAA850 conf 14 | GalR3 antag conf 57 | CNG parental inactive
CC(=O)Nc1ccc(S(=O)(=O)N2CCN=C2SCc2ccccc2C)cc1	none
COC(=O)Oc1ccc(/C=C/C(=O)OC(C)C)cc1OC(=O)OC	GAA850 FXN act 11, H9c2 protect 54 | GAA30 counter 52 | FXN GAA850 conf 32 | Gli antag conf inactive | SufuKO cytotox inactive | Wnt3a cs inactive
Cc1ccc(CN2C(=O)CCC2C(=O)NCCCN2CCC(C)CC2)cc1 (centres undefined)	none (no result: GalR3 antagonist) | GalR3 antag conf inactive | CNG parental inactive
CCOC(=O)N1CCN(C(=O)CSCc2ccc(Br)cc2)CC1	none (no result: GalR3 antagonist) | GalR3 antag conf inactive | CNG parental inactive
C=CCNc1nc2c(c(=O)n(C)c(=O)n2C)n1Cc1ccc(F)cc1	GAA850 FXN act 11 | GAA30 counter inactive | FXN GAA850 conf inactive | Gli antag conf 55 | SufuKO cytotox inactive | Wnt3a cs 26
COc1cc2c(cc1OC)-c1cc(N3CCCc4ccccc43)nc(=O)n1CC2	GAA850 FXN act 10.4, GalR3 antagonist 47.1 | GAA30 counter inactive | FXN GAA850 conf 15.6 | GalR3 antag conf 59.6 | CNG parental inactive
Oc1c(Br)cc(Cl)cc1C=Nc1ccc(N2CCOCC2)cc1	none
COc1cc(C(=O)Oc2ccccc2/C=N/NC(=O)c2ccc(Cl)cc2)cc(OC)c1OC	none | Gli antag conf inactive | SufuKO cytotox inactive | Wnt3a cs inactive
Cc1cc(C)c(S(=O)(=O)N2CCN(C(=O)C3COc4ccccc4O3)CC2)c(C)c1 (centres undefined)	none
CCOC(=O)c1cnc(Nc2nc3ccccc3o2)nc1CSC(=S)N(CC)CC	GAA850 FXN act 11, Gli-Sufu antag 69 | GAA30 counter 41 | FXN GAA850 conf 25 | Gli antag conf inactive | SufuKO cytotox inactive | Wnt3a cs inactive
CCOC(=O)C1=CCN(S(=O)(=O)c2cccc(Cl)c2)C1c1ccc(Cl)c(Cl)c1 (centres undefined)	none (no result: GAA850 FXN act, Gli-Sufu antag, H9c2 protect)
COc1ccc(OCC(=O)Nc2ccc3c(c2)nc(CCN2CCN(C)CC2)n3C)cc1	none | Gli antag conf inactive | SufuKO cytotox inactive | Wnt3a cs inactive
COc1cccc(C(=O)Oc2ccccc2/C=C\C(=O)c2cc3ccccc3o2)c1	GAA850 FXN act 7.8 | GAA30 counter 95 | FXN GAA850 conf 45
C[C@@H]1NS(=O)(=O)c2cccc(Cl)c2O[C@@H]1c1ccccc1	none (no result: GAA850 FXN act, Gli-Sufu antag, H9c2 protect)
COc1ccc(/C=C/C2=NNC(=O)CC2)cc1	GAA850 FXN act 7.7, GalR3 antagonist 14.7 | GAA30 counter 82.8 | FXN GAA850 conf 32.1 | GalR3 antag conf inactive | CNG parental inactive
